In the supplement of paper PMC8285479:
± gives the standard deviation of the averaged measurements. Over roughly 1,900 compounds, “normalised cell viability (NPI; 0 = phenylarsine oxide control, 1 = DMSO control)” has its median near 1; the lowest 2% begin near 0.039. The list comes from a sample in which the lowest values are over-represented; it also holds similar structures and randomly drawn compounds.

Tested on: NCI-H1944
Test: normalised cell viability (NPI; 0 = phenylarsine oxide control, 1 = DMSO control) (fraction of DMSO control); NCI-H1944 is a non-small cell lung cancer line; higher = more viable cells (less compound toxicity)
Conditions: 6 days
[1] = glucocorticoid arm: hydrocortisone 2.75 uM co-treatment, compound 1 µM
[2] = glucocorticoid arm: hydrocortisone 2.75 uM co-treatment, compound 5 µM
[3] = glucocorticoid arm: hydrocortisone 2.75 uM pre-treated 2 days and continued, compound 1 µM
[4] = glucocorticoid arm: hydrocortisone 2.75 uM pre-treated 2 days and continued, compound 5 µM
[5] = glucocorticoid arm: vehicle, compound 1 µM
[6] = glucocorticoid arm: vehicle, compound 5 µM
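Also: CTB read-out in 384-well plates, triplicate wells, NPI normalised per plate against 1 µM phenylarsine oxide (0) and 0.1% DMSO (1) controls.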

CC1(C2CCCC2)Cc2cc(OCC(=O)O)c(Cl)c(Cl)c2C1=O (stereo unspecified)
normalised cell viability [1]: 0.983 ± 0.014 | normalised cell viability [2]: 0.982 ± 0.037 | normalised cell viability [3]: 0.9883 ± 0.0072 | normalised cell viability [4]: 0.986 ± 0.084 | normalised cell viability [5]: 0.998 ± 0.011 | normalised cell viability [6]: 0.9853 ± 0.0067

Cc1ccc([N+](=O)[O-])cc1S(=O)(=O)N(C)C
normalised cell viability [1]: 1 ± 0.018 | normalised cell viability [2]: 0.9945 ± 0.0095 | normalised cell viability [3]: 1 ± 0.011 | normalised cell viability [4]: 0.978 ± 0.028 | normalised cell viability [5]: 1.004 ± 0.0094 | normalised cell viability [6]: 1.007 ± 0.0052

Cc1ccc([N+](=O)[O-])cc1S(=O)(=O)N(C)/N=C/c1cnc2ccc(Br)cn12
normalised cell viability [1]: 0.025 ± 0.0023 | normalised cell viability [2]: 0.0304 ± 0.0032 | normalised cell viability [3]: 0.0674 ± 0.0086 | normalised cell viability [4]: 0.0802 ± 0.022 | normalised cell viability [5]: 0.0104 ± 0.005 | normalised cell viability [6]: 0.00623 ± 0.0011

CCCCC/C=C\C[C@@H](O)/C=C/c1cccc(C[C@@H](O)CCCCO)n1
normalised cell viability [1]: 1.005 ± 0.0081 | normalised cell viability [2]: 1.05 ± 0.04 | normalised cell viability [3]: 1.01 ± 0.015 | normalised cell viability [4]: 1.04 ± 0.011 | normalised cell viability [5]: 1.013 ± 0.0058 | normalised cell viability [6]: 1.027 ± 0.0058

OC[C@H]1O[C@@H](n2cnc3c(N[C@H]4CCC[C@@H]4O)ncnc32)[C@H](O)[C@@H]1O
normalised cell viability [1]: 1.017 ± 0.0058 | normalised cell viability [2]: 1.01 ± 0.027 | normalised cell viability [3]: 1.01 ± 0.01 | normalised cell viability [4]: 1.01 | normalised cell viability [5]: 0.993 ± 0.015 | normalised cell viability [6]: 0.9927 ± 0.0095

CC[n+]1c(/C=C/C=C2/N(C)c3ccccc3C2(C)C)sc2ccccc21
normalised cell viability [1]: 0.467 ± 0.026 | normalised cell viability [2]: 0.434 ± 0.017 | normalised cell viability [3]: 0.901 ± 0.032 | normalised cell viability [4]: 0.798 ± 0.02 | normalised cell viability [5]: 0.237 ± 0.0069 | normalised cell viability [6]: 0.112 ± 0.0067

NC(N)=N[C@@H](CCC(=O)O)C(=O)O [alpha-Guanidinoglutaric acid]
normalised cell viability [1]: 1.01 ± 0.01 | normalised cell viability [2]: 0.983 ± 0.01 | normalised cell viability [3]: 1.006 ± 0.0063 | normalised cell viability [4]: 1.01 ± 0.021 | normalised cell viability [5]: 0.9917 ± 0.0038 | normalised cell viability [6]: 1.002 ± 0.0072

CCCCCCCCOc1ccccc1C(=O)Nc1ccc(C(=O)OCC[N+](C)(CC)CC)cc1 [Otilonium Bromide]
normalised cell viability [1]: 1.03 ± 0.01 | normalised cell viability [2]: 1.03 ± 0.026 | normalised cell viability [3]: 1.01 ± 0.026 | normalised cell viability [4]: 1.03 ± 0.025 | normalised cell viability [5]: 1.007 ± 0.0058 | normalised cell viability [6]: 1.003 ± 0.0058

CC[C@@H]1C(=O)N(C)c2cnc(Nc3ccc(C(=O)N[C@H]4CC[C@H](N5CCN(CC6CC6)CC5)CC4)cc3OC)nc2N1C(C)C [BI6727 (Volasertib)]
normalised cell viability [1]: 0.346 ± 0.023 | normalised cell viability [2]: 0.201 ± 0.025 | normalised cell viability [3]: 0.58 ± 0.017 | normalised cell viability [4]: 0.213 ± 0.15 | normalised cell viability [5]: 0.0771 ± 0.019 | normalised cell viability [6]: 0.0219 ± 0.0034

COc1cc(C(=O)NC2CCN(C)CC2)ccc1Nc1ncc2c(n1)N(C1CCCC1)CC(F)(F)C(=O)N2C
normalised cell viability [1]: 0.354 ± 0.024 | normalised cell viability [2]: 0.359 ± 0.031 | normalised cell viability [3]: 0.73 ± 0.022 | normalised cell viability [4]: 0.7627 ± 0.007 | normalised cell viability [5]: 0.066 ± 0.0089 | normalised cell viability [6]: 0.0695 ± 0.004

CC[C@@H]1C(=O)N(C)c2cnc(Nc3ccc(C(=O)NC4CCN(C)CC4)cc3OC)nc2N1C1CCCC1
normalised cell viability [1]: 0.535 ± 0.026 | normalised cell viability [2]: 0.4 ± 0.057 | normalised cell viability [3]: 0.797 ± 0.042 | normalised cell viability [4]: 0.592 ± 0.083 | normalised cell viability [5]: 0.0889 ± 0.011 | normalised cell viability [6]: 0.0658 ± 0.0046
